Results filed as inconclusive are left out. Unless noted, calls follow the shape of the dose curve; as a rule, active = well fitted curve in either direction with a large enough effect (not every such curve was filed as active); inconclusive = small, poorly fitted or top-dose-only effect, or another doubt; inactive = flat fitted curve, though single readings scatter.
Experiments:
[1] = AP1 Signaling Pathway (AID 357); conditions: ME-180 AP-1-bla reporter, EGF-induced, beta-lactamase ratio, 5 h; at 17.2 µM (top of the series) unless noted;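 also: ME-180 reporter cells stimulated with EGF at its EC50 level; % is scaled to controls: 0 for no effect and ±100 for the full control effect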
In short: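 Read-out was the 460nm/530nm emission ratio (excitation 405nm) after CCF4 loading for 2.5 hours at room temperature. Cells carried an AP-1-driven beta-lactamase reporter, were stimulated with EC50 EGF plus compound for 5 hours, and AC50 values came from titrations.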

[2] = NFAT Signaling Pathway (AID 444); conditions: Jurkat NFAT-bla M1, carbachol, beta-lactamase ratio, 5 h; at 17.2 µM (top of the series) unless noted;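 also: carbachol stimulus at about its EC50 of 1 µM final; % is scaled to controls: 0 for no effect and ±100 for the full control effect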
In short: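 Read-out: CCF4 FRET ratio (460 nm/530 nm) after 1 h RT dye loading, used for %activity and AC50 from titration series. Cells: Jurkat NFAT-β-lactamase/M1 line, treated with compound plus 1 uM carbachol for 5 h, 37 °C.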

[3] = Stat Signaling Pathway (AID 446); conditions: ME-180 (cervical carcinoma) SIE beta-lactamase reporter, IL-6 stimulated, 5 h; at 17.2 µM (top of the series) unless noted;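 also: ME-180 cervical cancer cells given 40 pM IL-6 alongside compound; SIE-controlled beta-lactamase reporter measured as 460/530 nm FRET emission ratio; % is scaled to controls: 0 for no effect and ±100 for the full control effect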
In short: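 Overnight-plated ME-180 cells bearing a STAT Inducible Element beta-lactamase reporter; 5 h co-exposure to compound and 40 pM IL-6; values normalized to 300 pM IL-6 and 125 nM JAK inhibitor controls.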

[4] = biological target: Glucocorticoid receptor (Homo sapiens) (UniProt P04150); experiment: GR-GFP Redistribution (AID 450;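 active = compounds whose dose series gives a full or clear partial fitted curve of increased nuclear translocation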; also: potency is read from the fitted curve at half-maximal effect)
Chain of Glucocorticoid receptor (Homo sapiens) (P04150 whole entry, looked up): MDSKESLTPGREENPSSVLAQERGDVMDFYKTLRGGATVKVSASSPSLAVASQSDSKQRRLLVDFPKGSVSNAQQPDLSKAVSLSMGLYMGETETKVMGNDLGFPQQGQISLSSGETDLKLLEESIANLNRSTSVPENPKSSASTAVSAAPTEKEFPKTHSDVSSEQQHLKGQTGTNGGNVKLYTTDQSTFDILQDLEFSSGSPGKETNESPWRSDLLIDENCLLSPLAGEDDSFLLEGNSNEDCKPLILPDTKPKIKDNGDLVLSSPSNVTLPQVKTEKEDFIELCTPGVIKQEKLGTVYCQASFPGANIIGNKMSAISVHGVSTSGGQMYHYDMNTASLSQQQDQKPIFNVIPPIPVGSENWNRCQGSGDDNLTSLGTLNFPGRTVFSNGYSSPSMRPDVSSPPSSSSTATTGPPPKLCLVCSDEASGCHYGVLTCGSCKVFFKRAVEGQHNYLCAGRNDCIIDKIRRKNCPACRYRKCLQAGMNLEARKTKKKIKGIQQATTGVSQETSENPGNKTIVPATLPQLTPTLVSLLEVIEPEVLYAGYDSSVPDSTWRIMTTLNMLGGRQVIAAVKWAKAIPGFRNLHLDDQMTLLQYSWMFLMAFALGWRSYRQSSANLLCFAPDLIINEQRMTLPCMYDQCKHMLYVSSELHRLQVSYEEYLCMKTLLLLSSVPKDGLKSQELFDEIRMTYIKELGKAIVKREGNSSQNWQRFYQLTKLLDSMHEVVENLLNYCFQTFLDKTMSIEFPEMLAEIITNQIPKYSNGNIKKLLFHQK

CC(=Nc1ccc(C)c(C)c1)C1=C(O)CCC1=O
inactive: activity change, negative = inhibition [1] 13.3% | activity change, negative = inhibition [2] -8.58% | activity, negative = inhibition [3] 24.8% | Potency [4] > 20.6 µM

Cc1ccc(C2/C(=C(/O)c3ccc(OC(C)C)cc3)C(=O)C(=O)N2CCN2CCOCC2)cc1 (configuration not stated)
inactive: activity change, negative = inhibition [1] 0.482% | activity change, negative = inhibition [2] 10.1% | activity, negative = inhibition [3] -12.8% | Potency [4] > 20.6 µM

O/N=C1\CCc2cc(Cl)ccc21
inactive: activity change, negative = inhibition [1] -7.29% | activity change, negative = inhibition [2] -1.82% | activity, negative = inhibition [3] 6.47% | Potency [4] > 20.6 µM

CCOC(=O)C1/C(=N\O)CC(C)(O)C(C(=O)OCC)C1c1ccc(N(C)C)cc1 (configuration not stated)
inactive: activity change, negative = inhibition [1] 6.52% | activity change, negative = inhibition [2] 2.58% | activity, negative = inhibition [3] -4.68% | Potency [4] > 20.6 µM

O=C(c1ccc(=O)oc1)N1CCN(c2ccc(F)cc2)CC1
inactive: activity change, negative = inhibition [1] 2.08% | activity change, negative = inhibition [2] -11.6% | activity, negative = inhibition [3] -4.16% | Potency [4] > 20.6 µM

CSc1nc(Oc2ccc(=O)[nH]n2)nc(N(C)C)n1
inactive: activity change, negative = inhibition [1] 0.488% | activity change, negative = inhibition [2] -5.44% | activity, negative = inhibition [3] 3.84% | Potency [4] > 20.6 µM

Cc1cc(=O)n2[nH]c(N3C(=O)CCC3=O)nc2n1
inactive: activity change, negative = inhibition [1] 5.03% | activity change, negative = inhibition [2] -4.69% | activity, negative = inhibition [3] 11.6% | Potency [4] > 20.6 µM

COC(=O)C(NC(=O)c1ccccc1)(Nc1nccs1)C(F)(F)F (configuration not stated)
inactive: activity change, negative = inhibition [1] 6.27% | activity change, negative = inhibition [2] 2.67% | activity, negative = inhibition [3] 5.62% | Potency [4] > 20.6 µM

CN(C)CCCn1c(NC(=O)C2CCCCC2)nc2ccccc21
inactive: activity change, negative = inhibition [1] 1.38% | activity change, negative = inhibition [2] -10.7% | activity, negative = inhibition [3] 6.97% | Potency [4] > 20.6 µM

O=C1C(=O)N(CCCn2ccnc2)C(c2ccccn2)/C1=C(/O)c1ccccc1 (configuration not stated)
inactive: activity change, negative = inhibition [1] 15.8% | activity change, negative = inhibition [2] 6.66% | activity, negative = inhibition [3] -2.92% | Potency [4] > 20.6 µM

COC(=O)CN(c1nc(C)cc(OC)n1)S(=O)(=O)c1ccccc1
inactive: activity change, negative = inhibition [1] -9.15% | activity change, negative = inhibition [2] -15.3% | activity, negative = inhibition [3] 8.46% | Potency [4] > 20.6 µM

O=C(O)c1cc2n(n1)C(C(F)(F)F)CC(c1ccccc1)N2 (configuration not stated)
inactive: activity change, negative = inhibition [1] 3.84% | activity change, negative = inhibition [2] -0.387% | activity, negative = inhibition [3] -1.46% | Potency [4] > 20.6 µM

COc1ccc2nc(/N=C(\N)NC(=O)C(C)(C)C)nc(C)c2c1
inactive: activity change, negative = inhibition [1] 1.33% | activity change, negative = inhibition [2] 0.865% | activity, negative = inhibition [3] 0.61% | Potency [4] > 20.6 µM

Cc1nc(SCC(N)=O)[nH]c(=O)c1Cc1ccc(OC(C)C)cc1
inactive: activity change, negative = inhibition [1] 12% | activity change, negative = inhibition [2] 1.93% | activity, negative = inhibition [3] 8.12% | Potency [4] > 20.6 µM

CCCc1cc(=O)oc2c(CN3CCCC3)c(O)ccc12
inactive: activity change, negative = inhibition [1] -13.6% | activity change, negative = inhibition [2] 8.87% | activity, negative = inhibition [3] 2.68% | Potency [4] > 20.6 µM

Cc1ccc(S(=O)(=O)/C(C#N)=C/c2c(N3CCN(C)CC3)nc3ccccn3c2=O)cc1
inactive: activity change, negative = inhibition [1] -12.9% | activity change, negative = inhibition [2] -5.08% | activity, negative = inhibition [3] 1.8% | Potency [4] > 20.6 µM

C[N+]1(CCNC(=O)/C=N/O)CCCCC1
inactive: activity change, negative = inhibition [1] 7.1% | activity change, negative = inhibition [2] -12.9% | activity, negative = inhibition [3] 5.42% | Potency [4] > 20.6 µM

O=C1CCC(=O)N1CN(Cc1ccco1)CN1C(=O)CCC1=O
inactive: activity change, negative = inhibition [1] 7.15% | activity change, negative = inhibition [2] 5.38% | activity, negative = inhibition [3] 0.484% | Potency [4] > 20.6 µM

CC(=O)NCC(=O)OCN1C(=O)c2ccccc2C1=O
inactive: activity change, negative = inhibition [1] 10.5% | activity change, negative = inhibition [2] -1.05% | activity, negative = inhibition [3] 0.512% | Potency [4] > 20.6 µM

O=C1C=C(O)CC(c2ccc(Cl)c(Cl)c2)C1 (configuration not stated)
inactive: activity change, negative = inhibition [1] 7.55% | activity change, negative = inhibition [2] -10.9% | activity, negative = inhibition [3] -4.42% | Potency [4] > 20.6 µM

COc1ccc(OC)c(N=C(C)C2=C(O)COC2=O)c1
inactive: activity change, negative = inhibition [1] -4.74% | activity change, negative = inhibition [2] 0.486% | activity, negative = inhibition [3] -3.94% | Potency [4] > 20.6 µM

Cn1nccc1C(=O)Nc1ccccc1C(=O)O
inactive: activity change, negative = inhibition [1] -2.42% | activity change, negative = inhibition [2] 5.13% | activity, negative = inhibition [3] 4.71% | Potency [4] > 20.6 µM

Cc1cc2c(c(=O)n1CC1CCCO1)C(c1ccc3c(c1)OCO3)C(C#N)=C(N)O2 (configuration not stated)
inactive: activity change, negative = inhibition [1] -18.5% | activity change, negative = inhibition [2] -16.1% | activity, negative = inhibition [3] -17.8% | Potency [4] > 20.6 µM

CCc1cc(=O)oc2cc(C)c(CN3CCCCC3)c(O)c12
inactive: activity change, negative = inhibition [1] 7.78% | activity change, negative = inhibition [2] -13.9% | activity, negative = inhibition [3] -6.86% | Potency [4] > 20.6 µM

CN=C1c2c(-c3ccccc3)c3cc(OC)ccc3n2CCN1C
inactive: activity change, negative = inhibition [1] 24.6% | activity change, negative = inhibition [2] -8.39% | activity, negative = inhibition [3] -1.77% | Potency [4] > 20.6 µM

CC(C)CCOc1ccc(Cl)cc1CN1CCOCC1
inactive: activity change, negative = inhibition [1] 26.6% | activity change, negative = inhibition [2] 5.23% | activity, negative = inhibition [3] 9.43% | Potency [4] > 20.6 µM

CCOC(=O)CCCCC(=O)NC(CO)C(=O)NC (configuration not stated)
inactive: activity change, negative = inhibition [1] 13.2% | activity change, negative = inhibition [2] 6.3% | activity, negative = inhibition [3] 8.86% | Potency [4] > 20.6 µM

O=C(NCc1ccco1)c1ccc(=O)oc1
inactive: activity change, negative = inhibition [1] 13.8% | activity change, negative = inhibition [2] 6.96% | activity, negative = inhibition [3] -6.97% | Potency [4] > 20.6 µM

CCOC(=O)Cn1c(SC)nc2sc3c(c2c1=O)CC(C)(C)OC3
inactive: activity change, negative = inhibition [1] 3.62% | activity change, negative = inhibition [2] 10.2% | activity, negative = inhibition [3] -3.19% | Potency [4] > 20.6 µM

COCCCNc1nc2c(c(=O)n(C)c(=O)n2C)n1Cc1cccc(OC)c1
inactive: activity change, negative = inhibition [1] -8.39% | activity change, negative = inhibition [2] -4.82% | activity, negative = inhibition [3] -3.35% | Potency [4] > 20.6 µM

Cn1c(=O)n(CC(=O)Nc2ccccc2)c2ccccc21
inactive: activity change, negative = inhibition [1] -5.57% | activity change, negative = inhibition [2] -4.15% | activity, negative = inhibition [3] -7.48% | Potency [4] > 20.6 µM

Cc1c(C(=O)O)sc(=S)n1-c1ccccc1
inactive: activity change, negative = inhibition [1] 11% | activity change, negative = inhibition [2] 2.74% | activity, negative = inhibition [3] 4.36% | Potency [4] > 20.6 µM

COc1cccc(C(=O)NCC(=O)n2nc(C)cc2C)c1
inactive: activity change, negative = inhibition [1] 23.4% | activity change, negative = inhibition [2] -4.99% | activity, negative = inhibition [3] 16.7% | Potency [4] > 20.6 µM

Cc1ccc(C(=O)NCCCNCCCNC(=O)c2ccc(C)nc2)cn1
inactive: activity change, negative = inhibition [1] 8.18% | activity change, negative = inhibition [2] -5.81% | activity, negative = inhibition [3] 5.34% | Potency [4] > 20.6 µM

Cc1ccc(-n2c(N)c(C(N)=O)sc2=S)cc1
inactive: activity change, negative = inhibition [1] 6.9% | activity change, negative = inhibition [2] 9.14% | activity, negative = inhibition [3] -24.5% | Potency [4] > 20.6 µM

O=C1OC(N2CCN(C/C=C/c3ccccc3)CC2)c2ccccc21 (configuration not stated)
inactive: activity change, negative = inhibition [1] 7.53% | activity change, negative = inhibition [2] 10.2% | activity, negative = inhibition [3] 0.214% | Potency [4] > 20.6 µM

COC(=O)c1cc(Br)c(=O)n(Cc2cccnc2)c1
inactive: activity change, negative = inhibition [1] 2.36% | activity change, negative = inhibition [2] 10.7% | activity, negative = inhibition [3] 9.48% | Potency [4] > 20.6 µM

CC1(C)CNC(=O)c2sc(N3CCOCC3)nc2C1
inactive: activity change, negative = inhibition [1] -10.8% | activity change, negative = inhibition [2] 26.7% | activity, negative = inhibition [3] 3.19% | Potency [4] > 20.6 µM
